Assay results reported in PubChem BioAssay (NCI).
The panel holds about 79,000 compounds, 15% with a hit somewhere; the sample as a whole holds those more often. Unmarked numbers belong to inactive results. Activity calls are given as the source filed them. Cut-off read from the data, not from the text of the source: active = growth inhibition above about 70%; inactive = the rest.

Experiments:
[1] = NCI Yeast Anticancer Drug Screen. Data for the rad50 strain (AID 155);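 note: 0% = growth of vehicle-only cultures of the same strain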; details: S. cerevisiae rad50 strain growth inhibition; at 50.0 µM; hits give high values
Procedure, shortened: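 Yeast carrying a defined DNA repair defect were exposed to test compounds, and growth was compared with vehicle-treated controls to give percent inhibition.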

[2] = NCI Yeast Anticancer Drug Screen. Data for the mec2-1 strain (AID 157); details: S. cerevisiae mec2-1 strain, at 50.0 µM, hits give high values
Procedure, shortened: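 Each compound was tested on mec2-1 yeast, a strain altered in DNA damage repair or cell cycle control. Growth inhibition is reported relative to vehicle.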

[3] = NCI Yeast Anticancer Drug Screen. Data for the sgs1 mgt1 strain (AID 161);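 note: 0% = growth of cultures given vehicle only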; details: S. cerevisiae sgs1 mgt1 strain, at 50.0 µM, hits give high values
Procedure, shortened: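 Genetically altered yeast, compound exposure, growth inhibition relative to vehicle.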

[4] = NCI Yeast Anticancer Drug Screen. Data for the cln2 rad14 strain (AID 165);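 note: 0% = growth equal to vehicle treated cultures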; details: S. cerevisiae cln2 rad14 strain, at 50.0 µM, hits give high values
Procedure, shortened: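 Test compounds were added to cln2 rad14 yeast cultures; inhibition of growth was then determined by comparison with vehicle treatment.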

[5] = NCI Yeast Anticancer Drug Screen. Data for the bub3 strain (AID 167); details: S. cerevisiae bub3 mutant strain, at 50.0 µM, hits give high values
Procedure, shortened: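 Compounds were applied to a genetically altered yeast strain carrying a cell-cycle control defect. Growth inhibition was scored against vehicle-treated controls.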

[6] = NCI Yeast Anticancer Drug Screen. Data for the mlh1 rad18 strain (AID 175); details: S. cerevisiae mlh1 rad18 strain growth inhibition; at 50.0 µM; hits give high values
Procedure, shortened: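 Inhibition values reflect reduced growth of mutant yeast versus vehicle-treated controls following compound exposure; the mutations affect DNA damage repair.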

Row | Structure (SMILES) | growth inhibition [1] | growth inhibition [2] | growth inhibition [3] | growth inhibition [4] | growth inhibition [5] | growth inhibition [6]
1 | CC(=O)Oc1cc2c(cc1Cc1ccc3c(c1)OCO3)OCO2 | -18.6% | -17.2% | -7% | -6.2% | 15.9% | -14.5%
2 | O=c1c[n+](-c2ccccc2)[nH]o1 | 41.2% | -12.1% | 22.1% | 5.5% | 7.7% | 27.5%
3 | CN(C)CCCN1N=Nc2cccc3cccc1c23 | 1.75% | 8.25% | -14.3% | 11.7% | 15.2% | 20.1%
4 | Cc1cc(C)cc(NC(=O)CCC(=O)C2CCC/C2=N\NC(=O)C(=O)NN)c1 (configuration not stated) | 3.95% | -2.7% | -20.6% | 2.1% | 5.2% | -6.8%
5 | O=S(=O)(O)c1ccc(S)cc1 | 2.7% | 1.55% | 16.7% | -6.5% | -31% | 1.6%
6 | COc1ccc(CCCC2C(=O)CC(C)OC2=O)cc1OC (configuration not stated) | -26.9% | 3.25% | 2.1% | -25.8% | 3.05% | -0.4%
7 | N#Cc1nc(CCCCCN2C(=O)c3ccccc3C2=O)oc1N | -8.9% | 9.2% | -23.1% | -4.1% | -28.6% | -68.8%
8 | Nc1nc(Cl)c2ncn(C3OC(CO)C(O)C3O)c2n1 (configuration not stated) | -8.1% | -3.65% | -1.9% | -34.5% | -5.2% | 1.4%
9 | O=C(Sc1ccccc1)C1OC1c1ccccc1 (configuration not stated) | 70.2% (active) | 28.6% | 22.6% | 60.8% | 63.1% | 80.5% (active)
10 | COc1ccc2ccccc2c1Br | -11.3% | 8.25% | -3.25% | -24.1% | -19.3% | 8.65%
11 | Cc1ccc(S(=O)(=O)N/N=C2/C(=N/NS(=O)(=O)c3ccc(C)cc3)C3CCC2C3)cc1 | 6.7% | 4.85% | -2.75% | -29.2% | -1.7% | -6.45%
12 | O=C(NCCCC1NC(=O)/C(=C(O)/C=C/C=C/c2ccccc2)C1=O)OCc1ccccc1 (configuration not stated) | 38.4% | -1.65% | 17.1% | -2.75% | 0.25% | 21.8%
13 | CCOC1(c2ccccc2)OC(=O)c2ccccc21 (configuration not stated) | 18.9% | 3.15% | 9.8% | 16.7% | 2.4% | 11.7%
14 | CCCCCCCCC1=C(CCCCCCC(=O)OC)[14CH2]1 | 0.25% | 16.6% | -11.2% | 43.4% | 3% | 24.5%
15 | NC1C(=O)Nc2ccccc21 (configuration not stated) | 1.85% | 5.95% | -5.75% | -1.05% | 8.35% | 4.95%
16 | CCOCCC(=N)OCC | 11.2% | -4.7% | 7.9% | 9.45% | 4.2% | 13.6%
17 | Cc1ccc(S(=O)(=O)OCOS(=O)(=O)c2ccc(C)cc2)cc1 | 23.1% | 22.2% | 4.95% | 3.15% | -34.4% | -25.2%
18 | C=CCc1ccc(O)c(OC)c1 | 36% | -3.25% | -10.4% | 9.7% | 26.4% | 25%
19 | CCCCCCCCC[N+]12CC[N+](CCCCCCCCC)(CC1)CC2 | 8.2% | 15.2% | -4.9% | 2.15% | 8.8% | 5.25%
20 | Clc1ccc(-c2cc(-c3ccc(Cl)cc3)n(-c3ccccc3)n2)cc1 | -17.5% | -33.9% | -24.2% | 4% | 6.55% | -9.2%
21 | O=C(O)/C=C/C(O)C1CCCCC1 (configuration not stated) | -31.1% | -8.35% | -0.95% | -23.1% | 1.05% | -4.65%

Row | Structure (SMILES) | growth inhibition [1] | growth inhibition [2] | growth inhibition [3] | growth inhibition [4] | growth inhibition [5] | growth inhibition [6]
22 | COc1ccc(COCc2ccc(OC)cc2)cc1 | 4.55% | -10.6% | 8.7% | -66.5% | 13.8% | 12.7%
23 | CCCCCCCCCCCCSC1=C(OC)C(=O)C(OC)=C(OC)C1=O | 33.5% | 13.8% | 26.6% | -5.2% | -1.35% | 16.5%
24 | Nc1ccc(/C=C\C(=O)c2ccccc2)cc1 | 16.4% | 1.05% | 12.1% | 12.6% | 4.25% | 17.4%
25 | CCN(CC)CCN=C1Nc2ccccc2N(O)N1 | 0.55% | -1.5% | 11.6% | -23.3% | 12.6% | -2.95%
26 | Cc1cccc([Si](c2ccccc2)(c2ccccc2)c2ccccc2)c1 | -3.7% | -6.35% | -9.2% | -0.75% | -21.6% | 8.8%
27 | NC(=O)c1cc2c(c3c1CCCC3)CCCC2 | 4.2% | -6.6% | -3.55% | -52% | -13.9% | -2.3%
28 | COC(=O)c1ccc(SCCC(=O)CO)cc1 | 19.4% | 15.9% | -4.6% | 5.35% | 13% | 23.9%
29 | O=C(O)CSCCOCCSCC(=O)O | -15.9% | -54% | -17.1% | 12.1% | -16.3% | -15.6%
30 | O=S(=O)(O)CO | 16.9% | 4.6% | 26% | 7.35% | -7.7% | 20.4%
31 | C(#Cc1ccccc1)SC1=C(c2ccccc2)S/C(=C(\SC#Cc2ccccc2)c2ccccc2)S1 | 9.6% | 7.7% | -29.4% | 10.9% | -21.1% | -30.8%
32 | CC(CNC(=O)c1ccccc1)(CNC(=O)c1ccccc1)[N+](=O)[O-] | 8.95% | 1.35% | -3.2% | 6.75% | 0.8% | 3.85%
33 | CCCCCCCCCCNCC(=O)O | -11.1% | -16.6% | -1.65% | -7.6% | -1.6% | -8.95%
34 | O=C1Nc2ccccc2C1O (configuration not stated) | 7.15% | 3.3% | -37.5% | -17.7% | 11.1% | -4.2%
35 | O=C(C/C(=C/c1ccccc1)[N+](=O)[O-])c1ccccc1 | 99.2% (active) | 99.2% (active) | 99.3% (active) | 98.8% (active) | 99% (active) | 98.8% (active)
36 | O=C1CSC(c2ccc(Br)cc2)N1c1nncs1 (configuration not stated) | -2.75% | 19.6% | 18.2% | -9.95% | 6.6% | 23.3%
37 | Cc1ccc2cccc(OC(=O)Nc3cc(Cl)c(Cl)cc3Cl)c2n1 | -5.7% | -17.8% | 4.5% | -4.8% | -14.2% | 3.9%
38 | O=C(Cl)C(Cl)(c1ccccc1)c1ccccc1 | 2.15% | 13.6% | 4.15% | -6.9% | 17.1% | 3.75%
39 | CCC(C(C)=O)C(C)C (configuration not stated) | 5.2% | 6.55% | 8.6% | 7.2% | -2% | 13.3%
40 | CCC(C)C(C)/C(C)=N/Nc1ccc([N+](=O)[O-])cc1[N+](=O)[O-] (configuration not stated) | 13.7% | -10% | 0.25% | -34.9% | 6.6% | -26.4%
41 | CCc1nc(N)nc(N)c1-c1ccc(NCCN)c(N)c1 | 3.4% | 6.35% | 5.15% | -6.05% | 12.2% | 8.5%
42 | O=C([CH-]C(=O)C(F)(F)F)c1ccccc1.O=C([CH-]C(=O)C(F)(F)F)c1ccccc1.O=C([CH-]C(=O)C(F)(F)F)c1ccccc1.[Ru+3] | -11.2% | -13.8% | -11.5% | -22.7% | 9.8% | 4.75%
